Screening data deposited in PubChem by several laboratories.
IDE act – IDE (human) activation, cell-based. P14735. HEK cells, FAbeta-B cleavage, fluorescence polarization; 0% vehicle, 100% cell-free pure enzyme wells. activation, % at 5.96 µM. actives 0.073% (n = 340,000);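 active = activation above the mean of all tested compounds plus 3 SD, set per screening campaign, cut at about 17% in these data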
Rin1 Abl inh – human Rin1-Abl interaction inhibition; P00519+Q13671; TR-FRET Rin1/Abl binding, biochemical; inhibition, % at 7.35 µM; actives 0.4% (n = 360,000); AID 588664; in the data active = inhibition above about 5%, passing the limit was not always enough
IDE cell inh – inhibits human insulin-degrading enzyme in HEK cells; FAbetaB cleavage, fluorescence polarization; actives 0.41% (n = 320,000); AID 434962; inhibition, % at 5.59 µM;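 active = percent inhibition above the average of all tested compounds plus 3 SD, set per screening campaign, cut at about 16% in these data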;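 note: IDE supplied by intact live HEK cells; FP after avidin binding of uncleaved biotin substrate so inhibition keeps polarization high; 0% = DMSO wells and 100% = 60 µM reference IDE inhibitor Ii1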
Calb FLC – C. albicans growth modulation with fluconazole; actives 0.57% (n = 300,000); C. albicans CaCi-2 (fluconazole-resistant clinical isolate) + fluconazole, Alamar Blue growth, 48 h; growth inhibition, % (test concentration not listed);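 active = growth inhibition above about 58% in most replicates, limit read from the data, passing the limit was not always enough; inconclusive = exactly half the replicates above a set limit; inactive = most replicates below a set limit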;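 note: all wells also contain fluconazole at 8 µg/ml as a sub-toxic cotreatment; 0% = median of DMSO wells and 100% = median of geldanamycin control wells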
Rpn11 inh – Rpn11 (human) deubiquitinase inhibition | actives 0.59% (n = 360,000) | AID 588493 | O00487 | inhibition, % at 20 µM | human 26S proteasome, Ub4-pepOG fluorescence polarization; 20S core pre-blocked with epoxomicin;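 active = inhibition at 20 µM, scaled to each plate's controls, above about 33%, limit read from the data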
Target sequence (O00487 whole entry, looked up): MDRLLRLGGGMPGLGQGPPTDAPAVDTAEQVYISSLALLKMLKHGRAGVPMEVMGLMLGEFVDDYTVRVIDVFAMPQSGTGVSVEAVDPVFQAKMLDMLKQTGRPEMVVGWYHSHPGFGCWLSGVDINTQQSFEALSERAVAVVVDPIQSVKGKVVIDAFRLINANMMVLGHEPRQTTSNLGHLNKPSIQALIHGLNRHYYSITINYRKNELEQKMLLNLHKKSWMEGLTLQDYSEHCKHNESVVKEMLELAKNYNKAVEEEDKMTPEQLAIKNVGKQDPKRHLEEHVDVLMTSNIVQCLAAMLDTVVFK
TPT1 inh – blocks Candida albicans tRNA 2'-phosphotransferase; recombinant caTPT1, FP RNA substrate dephosphorylation; inhibition, % at 5 µM; actives 0.81% (n = 300,000); AID 1962;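 active = inhibition above the mean of all tested compounds plus 3 SD, set per screening campaign, cut at about 24% in these data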;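 note: plate controls were DMSO alone for no effect and ferristatin control at 100 nM for full effect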
caTPT1 confirm – TPT1 (C. albicans) inhibition, confirmation. shares compounds with TPT1 inh. recombinant caTPT1, fluorescence polarization, RNase T1 coupled. inhibition, % at 5 µM. actives 74% (n = 2,400). AID 2149;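 active = inhibition above the primary screen limit, the mean inhibition of all tested compounds plus 3 SD, cut at about 25% in these data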
RNase T1 inh – blocks Aspergillus oryzae RNase T1, a TPT1 counter-screen. shares compounds with TPT1 inh. RNase T1 cleavage, fluorescence polarization, 1536-well. inhibition, % at 5 µM. actives 83% (n = 2,400);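 active = inhibition above the solvent-only control well mean plus 3 SD, limit set per screening run, cut at about 23% in these data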;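 note: plate controls were DMSO wells with enzyme for no effect and wells without RNase T1 for full effect; inhibitors block cleavage so intact labeled substrate keeps polarization high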
Target sequence (P00651 whole entry, looked up): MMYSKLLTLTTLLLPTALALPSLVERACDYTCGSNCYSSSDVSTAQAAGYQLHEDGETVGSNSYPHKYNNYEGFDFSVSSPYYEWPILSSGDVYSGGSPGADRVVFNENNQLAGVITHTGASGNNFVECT
IDE cell inh cf – confirmation of human insulin-degrading enzyme inhibitors in cells; shares compounds with IDE cell inh; HEK cells, FAbetaB cleavage, fluorescence polarization; inhibition, % at 5.59 µM; actives 51% (n = 1,200); AID 435028;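 active = mean inhibition across triplicate wells above the cutoff set by the earlier primary insulin-degrading enzyme screen, cut at about 16% in these data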;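 note: 0% = DMSO wells and 100% = 60 µM reference IDE inhibitor Ii1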
HEK cytotox – counter-screen for IDE inhibitors: cytotoxicity in HEK cells; HEK293 cytotoxicity, ATP luminescence; actives 28% (n = 1,200); shares compounds with IDE cell inh; inhibition, % at 5.59 µM; in the data active = inhibition above about 22%;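 note: 0% = vehicle wells and 100% = reference cytotoxic drug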
* = called active by the depositor; ? = inconclusive; . = no result shown. A selection: hits, their analogues and other compounds. The true share with any hit is near 2.3%.

SMILES	IDE act	Rin1 Abl inh	IDE cell inh	Calb FLC	Rpn11 inh	TPT1 inh	caTPT1 confirm	RNase T1 inh	others
CN1C(=O)C(=Cc2ccc(SC3CCCCC3)o2)C(=O)N(C)C1=O	1.6	2.8	-2.6	-7.3	10.0	8.1	.	.
COc1cccc(-n2c(/C=C/c3ccccn3)nc3ccccc3c2=O)c1	2.5	-0.2	.	-1.2	-3.2	.	.	.
O=P1(c2ccccc2)Nc2ccccc2N1c1ccccc1 (stereo not given)	5.0	0.9	.	.	0.3	.	.	.
CCOc1ccc(-n2c(O)c(C=NCCCn3ccnc3)c(=O)[nH]c2=O)cc1	5.5	2.7	2.6	2.1	10.3	2.5	.	.
Cc1cccc(OCCn2cccc2/C=C2/C(=O)NC(=O)N(Cc3ccco3)C2=O)c1	.	-1.5	9.0	-3.8	7.6	28.8*	18.4	24.3*
Cc1ccc(N2C(=O)NC(=O)/C(=C/c3cnc(-c4ccccc4)nc3)C2=O)cc1C	-2.1	0.8	10.8	3.2	13.2	24.6*	7.4	12.4
CCn1c(O)c(C=NCCN2CCOCC2)c(=O)n(CC)c1=S	-5.8	-1.1	9.2	7.1	13.9	38.5*	19.1	27.4*
NC(N)=N/N=C/c1cn(-c2ccccc2)nc1-c1cccs1	4.3	-1.9	-5.2	7.7	5.2	-1.4	.	.
CCN(CC)c1ccc(/C=C2\C(=O)NC(=S)N(C)C2=O)o1	-25.4	-20.0	26.5*	-1.3	.	123.2*	135.1*	134.6*	IDE cell inh cf=29.4*;HEK cytotox=13.6
COc1ccc(-c2ccc3c(c2)CN(C(=S)NCCc2ccccc2)Cc2cnnn2-3)cc1	.	6.3	.	.	14.8	.	.	.
C=CCN1C(=O)/C(=C/c2ccc(N3CCOCC3)o2)C(=O)NC1=S	-11.2	-12.7	13.3	1.8	.	121.3*	142.8*	136.8*
O=c1[nH]c(=O)n(Cc2ccccc2)c(O)c1C=NCCCO	1.8	-3.8	3.7	-9.3	.	48.5*	61.6*	75.8*
Cn1c(O)c(C=NCCN2CCOCC2)c(=O)n(C)c1=S	-3.0	-1.6	4.4	5.4	-4.3	-1.2	.	.
Cc1cc(C)c(Cn2c(C(=O)O)c(C=O)c3ccccc32)c(C)c1	0.8	-2.1	6.7	29.4	.	52.9*	118.0*	119.6*
O=C1COc2ccc(C(=O)COC(=O)Cc3ccccc3)cc2N1	-0.6	1.1	9.0	5.7	1.8	-1.1	.	.
CC[n+]1c(-c2ccccc2)c2cc(N)ccc2c2ccc(N)cc21	5.8	-27.1	.	.	-12.4	.	.	.
CCN(CC)c1ccc(/C=C2\C(=O)NC(=S)N(c3ccc(OC)cc3OC)C2=O)o1	-32.7	-19.5	33.4*	-7.0	.	141.4*	150.2*	141.5*	IDE cell inh cf=36.0*;HEK cytotox=3.8
Cc1ccccc1N1C(=O)NC(=O)/C(=C\c2ccc3c(c2)CCCN3Cc2ccccc2)C1=O	-0.9	0.5	4.8	2.0	.	61.4*	153.8*	144.6*
COc1cccc(-n2c(/C=C/c3ccc(O)c(O)c3)nc3ccccc3c2=O)c1	-101.2	1.2	159.6*	-43.0	.	55.0*	64.8*	68.0*	IDE cell inh cf=25.9*;HEK cytotox=16.6
CN(C(=O)Oc1ccc(C(C)(C)C)cc1)c1ccccc1	4.1	-1.6	-1.9	-24.2	-3.7	-4.5	.	.
Cc1ccc(-n2c(O)c(/C=C/C=Nc3ccccc3)c(=O)[nH]c2=O)cc1	-28.9	-4.2	21.3*	25.7	27.6	134.2*	51.1*	48.2*	IDE cell inh cf=29.9*;HEK cytotox=2.8
CN(C)c1ccc(/C=C/c2cc[n+](C)c3ccccc23)cc1	-3.4	-35.6	.	.	6.3	.	.	.
O=C(N/N=C/c1c(O)n(-c2cccc3ccccc23)c(=O)[nH]c1=O)c1ccncc1	-4.1	0.9	5.6	-9.8	.	45.0*	51.3*	66.5*
COc1ccc(NC(=O)N2C[C@@H]3C[C@@H](C2)c2cccc(=O)n2C3)c(OC)c1	0.6	-2.5	7.5	-4.8	11.2	-3.4	.	.
COc1ccc(-n2c(O)c(/C=C/C=Nc3ccccc3)c(=O)[nH]c2=O)cc1	-191.5	-10.6	159.4*	7.1	.	178.5*	195.6*	177.4*	IDE cell inh cf=50.8*;HEK cytotox=1.4
SMILES	IDE act	Rin1 Abl inh	IDE cell inh	Calb FLC	Rpn11 inh	TPT1 inh	caTPT1 confirm	RNase T1 inh	others
COc1ccc(-n2c(/C=C/c3ccc(O)c(OC)c3)nc3ccccc3c2=O)cc1	-43.5	0.7	34.2*	7.9	.	44.9*	56.6*	67.1*	IDE cell inh cf=102.4*;HEK cytotox=25.6*
CCn1c(O)c(C=Nc2ccc(N3CCOCC3)c(Br)c2)c(=O)n(CC)c1=S	2.0	-4.0	0.3	-5.9	26.1	3.6	.	.
CNCC(C)c1ccccc1 (stereo not given)	3.7	-0.5	-3.9	-18.3	-2.9	2.2	.	.
CCCCCCn1c(O)c(C=NCCCn2ccnc2)c(=O)[nH]c1=O	-1.0	-2.0	-6.7	1.6	.	133.5*	72.9*	89.0*
Cc1cccc(CC(c2cccc(C)c2)N(C)C)c1 (stereo not given)	4.7	3.2	.	.	-0.9	.	.	.
COCCNC(=O)N1[C@H]2CC[C@@H]1C(C(=O)OC)=C(c1cccc(C#N)c1)C2	6.6	0.2	-3.5	.	1.6	.	.	.
Cc1ccc(S(=O)(=O)NP(=O)(Oc2ccccc2)Oc2ccccc2)cc1	-0.6	5.3	4.7	20.3	7.6	24.4*	9.3	19.2
CN1C(=O)N(C)C(=O)C2(Cc3cc(NC(=O)c4ccc(F)cc4)ccc3N3CCCC32)C1=O (stereo not given)	7.3	3.6	-4.2	2.9	25.4	30.3*	23.4	36.8*
Oc1c(Cl)c(Cl)c(Cl)c(Cl)c1Cl	2.8	0.7	1.3	.	2.6	2.3	.	.
C[C@]12CC[C@@H](O)CC1=CCC1C2CC[C@@]2(C)C1C[C@@H](F)[C@@H]2O (stereo not given in full)	2.0	4.6	-1.2	.	-2.8	.	.	.
O=c1[nH]c(=O)n(C2CCCCC2)c(O)c1/C=C/C=Nc1ccccc1	-39.8	-2.1	21.4*	-4.0	.	89.5*	80.8*	75.9*	IDE cell inh cf=42.0*;HEK cytotox=8.0
Cc1cc(Br)ccc1N1C(=O)CC(=O)NC1=O	1.4	-0.9	1.1	-1.5	26.0	24.2*	12.6	17.9
Cc1ccc(N2C(=O)NC(=O)/C(=C\c3ccsc3)C2=O)cc1C	.	.	0.7	18.0	.	27.6*	52.2*	65.6*
